Reference: PubChem BioAssay (NCI)
This is part of a sample that, as a whole, favours compounds with a hit. Of some 83,000 tested, about 20% had one in any assay.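 Results are percent growth after 48 hours of single-concentration exposure. 100 means growth as in untreated cells, lower positive values show inhibition; negative values down to -100 show cell death.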 Activity calls are given as the source filed them. How the source made its calls: active means growth percent below 10; inactive means the rest.

system: MDA-MB-468 breast; experiment: NCI-60 one-dose screen, 48 h (100 = growth as untreated, 0 = no growth, -100 = all killed); settings: 10 µM unless noted

With `N#Cc1nc(-c2ccccc2)oc1S(N)(=O)=O` as the compound, how does the growth read?
The growth was 41.1% (inactive).

How did the growth turn out when `Oc1cccnc1CN1CCCC1` was run?
The growth was 104% (inactive).

Which growth does the source give for `NC1=NC(c2ccc(Cl)cc2)C2=C(N1)/C(=C/c1ccc(Cl)cc1)CCC2` (stereo not given) here?
The growth was 62.2% (inactive).

How did the growth turn out when `N#Cc1c(-c2ccccc2)nc(SCC2CO2)nc1N1CCOCC1` (stereo not given) was run?
The growth was 55.9% (inactive).

`CC(C)C[C@@H](C(=O)N[C@H](C(=O)OC1CCCC1)c1ccccc1)[C@H](O)C(=O)NO` was tested. Which growth did it give?
The growth was 16.9% (inactive).

`Cc1c(NC(=O)c2sc3nc4c(cc3c2N)CN(Cc2ccccc2)CC4)cccc1C(F)(F)F` was tested. Which growth did it give?
The growth was -5.77% (active).

How did the growth turn out when `O=[N+]([O-])c1ccc(CO)cc1` was run?
Its growth is 0.448% (active).

How did the growth turn out when `COc1ccc(/C=C2\NC(=S)NC2=O)cc1` was run?
Its growth is 102% (inactive).

How did the growth turn out when `CCC(C)C1CCC(O)CC1` (stereo not given) was run?
The growth was 101% (inactive).

`COc1nc2c(c(=O)n1C)CN(Cc1ccccc1)C=N2` was tested. Which growth did it give?
Its growth is 97.6% (inactive).

For `Cc1ccc(Nc2nc(-c3cc(O)c(C)c(C)c3O)cs2)cc1`, which growth is on record?
Its growth is 44.5% (inactive).

`COc1nc2ccc(C)cc2cc1-c1nc2c(cnn2-c2ccccc2)c(=O)[nH]1` was tested. Which growth did it give?
Its growth is 69.4% (inactive).

How did the growth turn out when `OC1CSSC1Cn1cnc2c(Nc3ccc(OCc4cccc(F)c4)c(Cl)c3)ncnc21` (stereo not given) was run?
Its growth is -53.2% (active).

For `COc1ccc(-c2nc(/C=N/Nc3cc(C)nc4ccc(Br)cc34)c(C)o2)cc1`, which growth is on record?
Its growth is -78.9% (active).

With `O=c1ccn(C2CCCO2)c(=O)[nH]1` (stereo not given) as the compound, how does the growth read?
Its growth is 104% (inactive).

`CC1=C2[C@@H](CC1)[C@]1(C)O[C@@](C3CCNCC3)(C[C@H]1OC(=O)CO)[C@H]2OC(=O)/C=C/c1ccccc1` was tested. Which growth did it give?
Its growth is 75.3% (inactive).

How did the growth turn out when `COc1ccc(Cn2cc3c(c2)-c2oncc2CC3)cc1OC` was run?
The growth was -7.7% (active).

For `Cc1ccc(C2=N[C@H]3CCC[C@@H]3N(c3ccccc3)C(C(Cl)Cl)=N2)cc1`, which growth is on record?
The growth was 116% (inactive).

With `Cc1nc2ccccc2c(/C=C/c2ccc(F)cc2)c1C(N)=O` as the compound, how does the growth read?
The growth was 107% (inactive).

With `[2H]C1([2H])[C@H](C)O[C@H](C)C([2H])([2H])N1c1ccc(NC(=O)c2cccc(-c3ccc(OC(F)(F)F)cc3)c2C)cn1` as the compound, how does the growth read?
The growth was 41.9% (inactive).

Which growth does the source give for `CCOC(=O)c1cc2c(n1Cc1ccccc1OC)-c1oncc1CCC2` here?
Its growth is 7.1% (active).

How did the growth turn out when `CCN(CC)CCCC(C)Nc1ccnc2ccc(Oc3ccccc3)cc12` (stereo not given) was run?
The growth was 54.7% (inactive).

For `COc1ccc(NC(=O)Nc2ccc(OCCCCCC(=O)NO)cc2)cc1`, which growth is on record?
Its growth is 93.1% (inactive).

`Cc1[nH]c(C(=O)Nc2ccccc2OC2CCNCC2)c(Cl)c1Cl` was tested. Which growth did it give?
The growth was 16.2% (inactive).

`Cc1ccc(/C=C/C(=O)c2ccc(NC(=O)CSc3nc4c([nH]3)c(=O)n(C)c(=O)n4C)cc2)c(C)c1` was tested. Which growth did it give?
The growth was 34.1% (inactive).

With `O=C(CN1CCOCC1)Nc1ccc(Cn2nnc3c2C(=O)c2nnn(Cc4ccc(NC(=O)CN5CCOCC5)cc4)c2C3=O)cc1` as the compound, how does the growth read?
Its growth is -61.7% (active).

Which growth does the source give for `COc1ccccc1C(OC(C)=O)OC(C)=O` here?
The growth was 98% (inactive).

For `CN1CCN(c2ccc(-c3cc4c(Nc5ccc(F)c(Cl)c5)ncnn4c3)cn2)CC1`, which growth is on record?
The growth was 70.1% (inactive).

`COc1cc(-c2nc3sccn3c2-c2ccnc(S(C)(=O)=O)n2)ccc1F` was tested. Which growth did it give?
The growth was 72.3% (inactive).

How did the growth turn out when `C#CCOc1cccc(-c2ncnc3cc(NC(=O)C=C)ccc23)c1` was run?
The growth was -8.85% (active).

How did the growth turn out when `COc1ccc(Nc2nccc(N3CCN(c4c5ccc(Cl)cc5nc5ccc(OC)cc45)CC3)n2)cc1` was run?
The growth was 31.5% (inactive).

With `CC(C)(C)c1cc(C(=O)Nc2cc3ccccc3cc2C(=O)NCCN)cc(C(C)(C)C)c1` as the compound, how does the growth read?
Its growth is -87.6% (active).

Which growth does the source give for `CCNCCNc1cc(-c2ccc(Cl)c(Cl)c2)c(C#N)c2nc3ccccc3n12` here?
The growth was -80.9% (active).

`COc1ccc(C(=O)CC(c2ccccc2)C(C#N)c2ccccc2)cc1` (stereo not given) was tested. Which growth did it give?
The growth was 69.8% (inactive).

How did the growth turn out when `C=CCC(O)C=C` (stereo not given) was run?
Its growth is 102% (inactive).

`CC1(C)C(=O)/C(=C\c2ccco2)C[C@]2(C)[C@H]3CC[C@@H]4[C@@H](C(=O)/C=C/c5ccco5)CC[C@@]4(C)[C@]3(C)CC[C@@H]12` was tested. Which growth did it give?
The growth was -1.49% (active).

`c1cc(C2CCCCC2)ccc1OCCCCCCN1CCNCC1` was tested. Which growth did it give?
Its growth is 1.63% (active).

`Brc1ccc2c(c1)CN(C1CCCCC1)CO2` was tested. Which growth did it give?
The growth was 110% (inactive).

Which growth does the source give for `CN(C)CCN(C)c1ccc2ncc(C#Cc3cncc(C(=O)Nc4ccc(CN5CCN(C)CC5)c(C(F)(F)F)c4)c3)n2n1` here?
The growth was 84.8% (inactive).

For `Cc1ccc(-c2onc3c(=O)[nH]nc(-c4ccccc4)c23)cc1`, which growth is on record?
The growth was 29.5% (inactive).
